# Measurements as given in PubChem BioAssay (Tox21).
# Records with an inconclusive call do not appear. Active and inactive are the calls of the source. Calls come from the whole dose curve; as a rule, active = well fitted activation curve with a large enough effect in the repeat runs; inconclusive = weak or mixed curves; inactive = flat fitted curve, though single readings scatter.
# Test: A CellTox Green Cytotoxicity Assay to monitor cytotoxicity in HEK293 cells - 32 hour (AID 1224881); note: nearly all actives have a fitted effect of over 40% in size
# Details: CellTox Green fluorescence; series mostly up to 76.8 µM; cytotoxicity increase: at the top concentration
# Source text: National Center for Advancing Translational Sciences [NCATS]
# NIH Chemical Genomics Center [NCGC]
# U.S. Environmental Protection Agency [EPA]
# National Institutes of Environmental Health Sciences [NIEHS]
# National Toxicology Program [NTP]
# Cell-based models are critical for drug discovery. Determining the natural cytotoxic effects resulting from test compounds is an essential research activity. A CellTox Green Cytotoxicity Assay to monitor cytotoxicity in real time of continues cell culture during 40 hours of the compound treatment was used to screen Tox21 10K library compounds in Hek293 cells. CellTox Green Cytotoxicity Assay is a nonlytic, homogeneous, biofluorescent method to measure cytotoxicity in cell culture after experimental manipulation. The assay system uses a proprietary asymmetric cyanine dye that is excluded from viable cells but preferentially stains the dead cell's DNA. […] Viable cells produce no appreciable increases in fluorescence. Therefore, the fluorescence signal produced by the binding interaction with dead cell DNA is proportional to cytotoxicity.
# The mixture of Hek293 cell suspension and reagents were dispensed at 600cells/6 ul/well in 1536-well tissue culture treated black solid bottom plates using a Multidrop dispenser. After the assay plates were incubated at a 37 C/5% CO2 incubator for 5 hours, 23 nL of compounds dissolved in DMSO, positive and negative controls was transferred to the assay plate by a pintool work station. The plates were incubated at 37 C for 40 hours. The fluorescence intensity were measured at 0h, 8h, 16h, 24h, 32h and 40h time points using ViewLux plate reader during compound treatment.
# % is set by controls: 0 for no effect and ±100 for the full control effect; potency is the fitted concentration of half-maximal effect.
Compound,cytotoxicity increase,Potency
O=C(O)c1cc(=O)c2ccccc2o1,2.89% [at 35.3 µM] (inactive),–
NC[C@H]1O[C@H](O[C@H]2[C@H](O[C@@H]3O[C@H](CO)[C@@H](O)[C@H]3O)C(O)[C@H](N)C[C@@H]2N)[C@H](N)[C@@H](O)[C@@H]1O (stereo not given in full),-11.8% [at 6.97 µM] (inactive),–
Cc1cc(-n2nc3ccc(Cl)cc3n2)c(O)c(C(C)(C)C)c1,-25.2% [at 35.3 µM] (inactive),–
CC(C)CCOC(=O)/C=C/c1ccccc1,24.8% (inactive),–
CCC(C)n1ncn(-c2ccc(N3CCN(c4ccc(OC[C@H]5CO[C@](Cn6cncn6)(c6ccc(Cl)cc6Cl)O5)cc4)CC3)cc2)c1=O (stereo not given in full),-18.6% [at 35.3 µM] (inactive),–
CCCC1CCC(=O)CC1,-0.27% (inactive),–
CCO[C@@H]1O[C@H](C(COCc2ccccc2)OCc2ccccc2)[C@H](OCc2ccccc2)[C@H]1O (stereo not given in full),-9.67% [at 35.3 µM] (inactive),–
CC1=CCC(=C(C)C)CC1,-7.13% (inactive),–
O=C1CCc2ccc(OCCCCN3CCN(c4cccc(Cl)c4Cl)CC3)cc2N1,22.9% [at 35.3 µM] (inactive),–
CC(C)(C)CC(C)(C)c1ccc(Nc2ccc(C(C)(C)CC(C)(C)C)cc2)cc1,0.962% [at 6.97 µM] (inactive),–
[Cu+],-1.63% (inactive),–
ClCCl,-2.5% (inactive),–
Nc1nc(-c2ccccc2)cs1,5.38% (inactive),–
O=S(=O)(O)c1ccc(N=Nc2c(O)ccc3ccccc23)cc1,-23.7% (inactive),–
CCCCN(CCCC)CC(O)c1cc(Cl)cc2c1-c1ccc(Cl)cc1/C2=C/c1ccc(Cl)cc1 (stereo not given),0.268% [at 35.3 µM] (inactive),–
O=c1c(O)c(-c2ccc(O)cc2O)oc2cc(O)cc(O)c12,-4% (inactive),–
Oc1cc(Cl)cc(Cl)c1Cl,–,50.2 µM (active)
CN(C)Cc1ccccc1O,6.68% (inactive),–
CC(C)(C)C1CCC(=O)CC1,-0.817% (inactive),–
CCCCCCCCCCCC(=O)OCC(C)OC(=O)CCCCC(=O)O (stereo not given),-13.9% [at 35.3 µM] (inactive),–

Compound,cytotoxicity increase,Potency
CN(C)c1ccc(C(=C2C=CC(=[N+](C)C)C=C2)c2ccc(N(C)C)cc2)cc1,30.1% (inactive),–
O=C1NC(=O)[C@@H]2CC=CC[C@H]12,-4.59% (inactive),–
CCN1C(=O)c2ccccc2C1Nc1ccc(OCCN2CCCCC2)cc1 (stereo not given),2.53% [at 35.3 µM] (inactive),–
O=C(Nc1ccc2c(O)c(N=Nc3ccc(N=Nc4ccc(S(=O)(=O)O)cc4)cc3)c(S(=O)(=O)O)cc2c1)c1ccccc1,-44.1% (inactive),–
OC/C=C/CO,1.63% (inactive),–
COCCOc1cc2cc(C(=O)NC3CCN(C(C)C)CC3)n(CC(=O)Nc3ccc(Cl)cn3)c2cn1,-13.9% (inactive),–
CN1CCN2c3ccccc3Cc3ccccc3C2C1 (stereo not given),14.4% [at 35.3 µM] (inactive),–
S=C([S-])NCCNC(=S)[S-].S=C([S-])NCCNC(=S)[S-].[Mn+2].[Zn+2],-12.8% [at 35.3 µM] (inactive),–
CC(C)=CCC1=C(O)c2ccccc2C(=O)C1=O,-11.4% (inactive),–
O=S(=O)(O)c1ccc(Nc2nc(Nc3ccc(/C=C/c4ccc(Nc5nc(Nc6ccc(S(=O)(=O)O)cc6)nc(N(CCO)CCO)n5)cc4S(=O)(=O)O)c(S(=O)(=O)O)c3)nc(N(CCO)CCO)n2)cc1,-10.4% [at 35.3 µM] (inactive),–
CCN(CC)C(=O)c1cc(S(=O)(=O)Cc2ccccc2)c(N2CCC(c3ccccc3)CC2)cc1N(CC)CCN(C)C,–,19.3 µM (active)
Cc1c(C)c([N+](=O)[O-])c(C(C)(C)C)c([N+](=O)[O-])c1C,7.87% (inactive),–
O=C(O)[C@H](O)[C@@H](O)[C@H](O[C@@H]1O[C@H](CO)[C@H](O)[C@H](O)[C@H]1O)[C@H](O)CO,-14.2% [at 35.3 µM] (inactive),–
CCC(COC(=O)CCS)(COC(=O)CCS)COC(=O)CCS,-4.65% (inactive),–
CN1CCC[C@@H]1CCO[C@](C)(c1ccccc1)c1ccc(Cl)cc1,–,26.8 µM (active)
Clc1sc(Cl)c(Cl)c1Cl,-3.29% (inactive),–
CC(C)NC[C@@H](O)COc1ccc(CC(N)=O)cc1,-4.89% [at 35.3 µM] (inactive),–
COc1cc(/C=C/c2ccccc2)oc(=O)c1,8.18% (inactive),–
COc1cc(S(=O)(=O)O)c(C)cc1N=Nc1c(O)ccc2cc(S(=O)(=O)O)ccc12,-43.7% (inactive),–
CC1(C)CCC[C@]2(C)[C@H]3CC(=O)O[C@]3(C)CC[C@@H]12,–,49 µM (active)
